# PubChem BioAssay AID1851 (National Center for Advancing Translational Sciences (NCATS), 2009)
# Among all 16,000 compounds or so, about 5,100 (32%) were called active. Another 25% or so got no clear call; they are omitted. The list shows a part of the results. A number with no mark means an inactive call. Calls come from the whole dose curve; as a rule, active = well fitted curve in the direction sought with a large enough effect; inconclusive = small, poorly fitted or top-dose-only effect, or effect the other way; inactive = no such curve, though single readings can be large or run the other way.
# Molecular target: Cytochrome P450 3A4 (Homo sapiens) (UniProt P08684)
# Assay: Cytochrome panel assay with activity outcomes
# Settings: recombinant CYP, pro-luciferin dealkylation, luminescence, p450-cyp3a4; series mostly up to 57.1 µM; activity, negative = inhibition: at the top concentration
# % is set by controls: 0 for no effect and ±100 for the full control effect.
# Chain of Cytochrome P450 3A4 (Homo sapiens) (P08684 whole entry, looked up): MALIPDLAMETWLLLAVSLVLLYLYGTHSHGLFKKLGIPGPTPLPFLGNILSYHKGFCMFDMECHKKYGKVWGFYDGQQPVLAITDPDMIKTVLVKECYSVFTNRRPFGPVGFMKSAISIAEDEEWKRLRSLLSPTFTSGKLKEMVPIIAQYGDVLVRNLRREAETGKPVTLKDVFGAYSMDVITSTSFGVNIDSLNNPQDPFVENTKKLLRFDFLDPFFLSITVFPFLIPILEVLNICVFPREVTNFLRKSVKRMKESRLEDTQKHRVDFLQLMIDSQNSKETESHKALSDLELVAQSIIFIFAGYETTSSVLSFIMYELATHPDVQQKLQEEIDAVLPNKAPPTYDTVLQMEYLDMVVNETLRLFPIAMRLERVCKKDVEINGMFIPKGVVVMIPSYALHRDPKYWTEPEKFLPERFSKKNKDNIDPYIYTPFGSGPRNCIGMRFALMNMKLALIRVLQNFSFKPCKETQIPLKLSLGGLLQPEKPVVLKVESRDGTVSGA
Structure (SMILES),"activity, negative = inhibition",AC50
COCCn1c(=O)cnc2cnc(Nc3ccccc3)nc21,-22.2%,–
CNc1nc(NCCOC23CC4CC(CC(C4)C2)C3)nc(OCC(F)(F)F)n1,–,25.1 µM (active)
Cn1cccc1C(=O)N1CCC[C@@]2(CCN(Cc3nccs3)C2)C1,–,15.8 µM (active)
COc1ccc(-c2cc(C(=O)NCc3cccnc3)no2)cc1OC,–,2.51 µM (active)
CNc1cc(-c2ccccc2C)ncn1,-9.16%,–
CC(=O)OC[C@H]1O[C@@H](O/N=C(\C)CCC(=O)OC[C@@H]2O[C@H](C#Cc3ccccc3)C=C[C@@H]2Oc2ccc(C)cc2)[C@H](OC(C)=O)[C@@H](OC(C)=O)[C@H]1OC(C)=O,–,3.16 µM (active)
COCCNc1ncnc2ccc(-c3cccnc3)cc12,–,10 µM (active)
CC1=C(C(=O)Nc2ccccc2)C(c2ccco2)NC(=S)N1 (centres undefined),0.933% [at 2.29 µM],–
O=C(O)c1ccccc1/C=N\N=C1c2ccccc2-c2ccccc21,-13.2% [at 11.4 µM],–
c1ccc2[nH]c(NC3=NCCC3)nc2c1,8.35%,–
COc1ccc(CNc2ncnc3ccc(-c4ccoc4)cc23)c(OC)c1,–,3.16 µM (active)
CCNc1ncc2ncc(=O)n(C3CC3)c2n1,-18.8%,–
CC1CCN(CC(=O)Nc2cccc([N+](=O)[O-])c2)CC1,-1.85%,–
Cc1cccc(CNc2cc(-c3cccc(C#N)c3)ncn2)c1,–,7.94 µM (active)
CS(=O)(=O)Nc1cccc(-c2nccc(-n3ccnc3)n2)c1,–,1.58 µM (active)
CN(C)CCn1c(CO)nc2c1c(=O)n(C)c(=O)n2C,-3.94% [at 11.4 µM],–
CN(C)c1ncnc2c1ncn2CCn1cnc2c(N(C)C)ncnc21,8.51% [at 11.4 µM],–
Cc1ccc(Cn2cccc(NC(=O)NCc3ccccc3)c2=O)cc1,-19%,–
Cc1ccc(=O)n(-c2ccccc2)c1,-17.9%,–
Cc1ccc(S(=O)(=O)c2cc3ccccc3oc2=Nc2ccc3c(c2)OCO3)cc1,–,2 µM (active)
c1csc(CNc2ncncc2-c2ccoc2)c1,–,2 µM (active)
C[C@@H](CC(=O)O)[C@@H](N)C(=O)O,-18.5%,–

Structure (SMILES),"activity, negative = inhibition",AC50
Cc1cc(NC(=O)CN2C(=O)NC(C)(c3ccc(OC(F)F)cc3)C2=O)no1 (centres undefined),-24.5%,–
Cc1ccc(CS(=O)(=O)CCC(=O)N2CCOCC2)cc1,-2.96%,–
Cc1ccc(C2CC(=O)c3cnc(N4CCc5ccccc5C4)nc3C2)cc1 (centres undefined),-6% [at 2.29 µM],–
CCOC(=O)c1c(NC(=O)CSc2nnc(C)s2)sc2c1CCCCC2,-23.9% [at 2.29 µM],–
CCOC(=O)c1c(-c2ccccc2)csc1NC(=O)c1cccc(N2C(=O)CCC2=O)c1,28.3%,–
O=C(N[C@@H](c1ccccc1)[C@@H]1C[C@H]1C(=O)NCc1ccccn1)OCc1ccccc1,–,6.31 µM (active)
Cc1ccc(Sc2nc(-c3ccccc3)ccc2C#N)cc1,–,20 µM (active)
COc1cccc(NC(=O)C2c3cc(OC)c(OC)cc3C(=O)N(C)C2c2cccnc2)c1 (centres undefined),–,12.6 µM (active)
CCN1C(=O)[C@H]2[C@H]3[C@H](O)[C@H](O)C/C(=N/OC[C@@H](O)COCc4ccco4)[C@H]3CC[C@@H]2C1=O,-17.6% [at 11.4 µM],–
CN(C)CCOC(=O)C1(c2ccccc2)CCOCC1,3.36%,–
CC(C)Nc1nc(Oc2ccc(Cl)cc2)cc(C(F)(F)F)n1,-8%,–
CC1CCCC(C)N1C(=O)C1CC(c2ccc(F)cc2)=NO1 (centres undefined),–,11.2 µM (active)
O=C(NC1CCCC1)c1cnn2c(C(F)(F)F)cc(-c3ccco3)nc12,–,14.1 µM (active)
O=[N+]([O-])c1cc(C(F)(F)F)ccc1NCCCCNS(=O)(=O)c1ccc2ccccc2c1,–,14.1 µM (active)
CC1(CCC(=O)OC2CCCCC2)OCCO1,-7.62% [at 11.4 µM],–
CCCc1cc(C(=O)Cc2nc3ccccc3s2)c(O)cc1O,–,12.6 µM (active)
COc1ccc2nc(C)cc(SCC(=O)NNC(=O)COc3ccc(C)cc3)c2c1,–,2.24 µM (active)
Cc1ccc(Cn2nc(C)c(NC(=O)c3cc(-c4ccco4)on3)c2C)cc1,–,2.24 µM (active)
COc1ccc(/C=C(\C#N)C(N)=O)cc1OC,-6.66% [at 11.4 µM],–
O=C(Nc1ccn(Cc2ccccc2F)n1)c1ccc(COc2cc(Cl)ccc2Cl)o1,–,0.891 µM (active)
CN1CCN2c3ncccc3Cc3ccccc3C2C1 (centres undefined),-7.32%,–
COc1ccc(C(C(=O)Nc2ccc(F)cc2)N(C(=O)Cn2nnc3ccccc32)C2CC2)cc1 (centres undefined),–,3.55 µM (active)

Structure (SMILES),"activity, negative = inhibition",AC50
Cc1c(Br)cc(C(=O)NC2CCCCC2)c(C)c1C,-5.25% [at 2.29 µM],–
O[C@]1(c2ccccc2)c2ccccc2NC2=NCCN21,3.31% [at 11.4 µM],–
CCN(CC)C(=O)CSc1nc2ccc(NC(=O)CSc3nnc(COc4ccccc4C)n3C)cc2s1,-17.9% [at 2.29 µM],–
COC(=O)c1sccc1-c1ccc(C(=O)Nc2cccnc2)o1,–,14.1 µM (active)
O=c1[nH]ncc2c3ccccc3n(Cc3ccccc3)c12,-5.96%,–
Cc1nc(SCC(=O)Nc2ccc(N3CCOCC3)cc2)nc(C)c1C,–,14.1 µM (active)
Cn1c(=O)cc(SCC(=O)NCCCN2CCOCC2)c2ccc(Cl)cc21,–,7.94 µM (active)
O=C(O)c1ccccc1Nc1ccccc1,10.2%,–
C=CCSc1nc(NC)c2sccc2n1,–,25.1 µM (active)
O=C(Cn1c(SCC(=O)N2CCc3ccccc3C2)nc2ccccc21)NC1CCCC1,–,3.55 µM (active)
O=C(NNC(=O)c1cc2cc3ccccc3nc2s1)c1cccc(Cl)c1,-20.1%,–
O=C(CCc1ccccc1)NNC(=S)NC(=O)c1ccccc1,7% [at 2.29 µM],–
O=C(CSc1ccccc1)Nc1ccc(NC(=O)c2ccco2)cc1,-25.4%,–
CC1CCN(CCOc2cc(Cl)ccc2Cl)CC1,–,inactive
COc1cc(C(=O)NCCC(=O)NCc2ccc3c(c2)OCO3)cc(OC)c1OC,–,0.447 µM (active)
O=[N+]([O-])c1cccc2cn[nH]c12,-10.3%,–
O=C(NCc1ccccc1Cl)c1cnccn1,–,1 µM (active)
COC(=O)c1ccc(C(=O)OC)c(NC(=O)CSCc2ccc(Br)cc2)c1,–,12.6 µM (active)
C/C(Cn1nc([N+](=O)[O-])cc1C)=N\NC(=O)c1ccc(O)cc1O,-3.84% [at 2.29 µM],–
OC(c1ccccc1)(c1ccc(F)cc1)C(c1ccccc1)N1CCOCC1 (centres undefined),–,3.98 µM (active)
